Measurements from PubChem BioAssay (NCI).
This is part of a sample that, as a whole, favours compounds with a hit. Of some 79,000 tested, about 15% had one in any assay. Cut-off read from the data, not from the text of the source: active = growth inhibition above about 70%; inactive = the rest.

Columns and labels:
[1] = NCI Yeast Anticancer Drug Screen. Data for the rad50 strain (AID 155);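 note: 0% = growth of vehicle-only cultures of the same strain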; details: S. cerevisiae rad50 strain growth inhibition; at 50.0 µM; stronger effect = higher value
Summary of the method: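 Inhibition values express reduced yeast growth in compound-treated cultures relative to vehicle-treated controls.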

[2] = NCI Yeast Anticancer Drug Screen. Data for the mec2-1 strain (AID 157); details: S. cerevisiae mec2-1 strain, at 50.0 µM, stronger effect = higher value
Summary of the method: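 Vehicle-treated cultures served as reference for growth inhibition of compound-exposed mec2-1 yeast.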

[3] = NCI Yeast Anticancer Drug Screen. Data for the sgs1 mgt1 strain (AID 161);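 note: 0% = growth of cultures given vehicle only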; details: S. cerevisiae sgs1 mgt1 strain, at 50.0 µM, stronger effect = higher value
Summary of the method: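 Test agents were incubated with a DNA-repair-mutant yeast strain. Growth was then read and compared against vehicle-treated controls.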

[4] = NCI Yeast Anticancer Drug Screen. Data for the cln2 rad14 strain (AID 165);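 note: 0% = growth equal to vehicle treated cultures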; details: S. cerevisiae cln2 rad14 strain, at 50.0 µM, stronger effect = higher value
Summary of the method: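 Each compound was tested on cln2 rad14 yeast. Inhibition of growth was calculated against vehicle-exposed controls.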

[5] = NCI Yeast Anticancer Drug Screen. Data for the bub3 strain (AID 167); details: S. cerevisiae bub3 mutant strain, at 50.0 µM, stronger effect = higher value
Summary of the method: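 Steps: expose the mutant yeast strain to compound; grow alongside vehicle-treated cultures; measure growth; express inhibition against the vehicle cultures.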

[6] = NCI Yeast Anticancer Drug Screen. Data for the mlh1 rad18 strain (AID 175); details: S. cerevisiae mlh1 rad18 strain growth inhibition; at 50.0 µM; stronger effect = higher value
Summary of the method: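 Vehicle-treated cultures served as the reference for growth inhibition in a yeast strain carrying DNA damage repair alterations exposed to each compound.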

Measured: growth inhibition

C/C(CC(O)(C(F)(F)F)C(F)(F)F)=N\NC(N)=S
inactive: [1] -30.1% | [2] -14.7% | [3] -12.9% | [4] 9.55% | [5] 7.1% | [6] -9.3%

O=C1C(c2cnc3c(n2)CCC=C3)=C(O)c2ccccc21
inactive: [1] -1.15% | [2] -7.8% | [3] -6.6% | [4] -84.2% | [5] -16.7% | [6] -0.65%

CC(=O)Nc1ccc(/C=C/C(=O)c2sc(-c3cccnc3)nc2C)cc1
inactive: [1] 33.2% | [2] 11.8% | [3] 3.25% | [4] 17.9% | [5] 17.5% | [6] 29.3%

CCC(C)CN1C(=O)NC(C)(Cc2ccccc2)C1=O (stereo not drawn)
inactive: [1] 18.6% | [2] 1.25% | [3] 1.15% | [4] 16.8% | [5] 7.85% | [6] 4.25%

OCCCSc1ccccc1SCCCO
inactive: [1] -1.4% | [2] -2.45% | [3] 3.5% | [4] -1.7% | [5] 3.75% | [6] 5.1%

COC(=O)N1N=C(c2ccccc2)C(C(=O)OC)(C(=O)OC)c2ccccc21
inactive: [1] 45.7% | [2] 11.9% | [3] 24.6% | [4] 16.6% | [5] 20.2% | [6] 36.8%

CCOC(=O)c1cnc2[nH]ccn2c1=O
inactive: [1] -26.9% | [2] -43.3% | [3] -4.45% | [4] 10.3% | [5] -6.55% | [6] -8.75%

CSc1ccc(NC(=O)Nc2cc(Cl)c(Cl)cc2C)cc1
inactive: [1] 4.7% | [2] 60.5% | [3] 46.8% | [4] -1.95% | [5] 35% | [6] 25.2%

COc1cc(N)c(OC)nn1
inactive: [1] -1.1% | [2] 9.4% | [3] 3.15% | [4] -14.8% | [5] 11.3% | [6] -10.4%

N#CCCN(CCC#N)c1ccc(/C=C2\CC(O)(c3ccccc3)N(c3ccc(Cl)cc3)C2=O)cc1 (stereo not drawn)
inactive: [1] -15.8% | [2] 0.35% | [3] -23.7% | [4] 11.3% | [5] -6.3% | [6] -22.4%

CCCCCCCCC(=O)OCC(=O)c1ccc(-c2ccccc2)cc1
inactive: [1] 10.8% | [2] -15.3% | [3] 3.35% | [4] -7.85% | [5] 3.3% | [6] 3.65%

Cc1nn(C)c(=O)c(N)c1-c1cc(-c2ccc(Cl)cc2)n[nH]1
inactive: [1] 13.9% | [2] 4.45% | [3] 19.9% | [4] 20.1% | [5] 18.1% | [6] 13.9%

Cc1ccc(NC(=O)Nc2cccc(Cl)c2C)cc1C
inactive: [1] 3.75% | [2] 11.5% | [3] 12.8% | [4] -1.85% | [5] 8.45% | [6] -15.9%

COc1ccc(-n2nc3c(ccc4ccccc43)c2N)cc1
inactive: [1] 2.8% | [2] -8.5% | [3] 16.5% | [4] -2.05% | [5] -0.4% | [6] 8.5%

CCOC(=O)Oc1ccc(Cl)cc1Cl
inactive: [1] 3.2% | [2] 14.1% | [3] 2.55% | [4] 5.2% | [5] -4.4% | [6] -3.8%

CCOC(=O)C(NC(=O)NCc1ccc(F)cc1)C(F)(F)F (stereo not drawn)
inactive: [1] -46.7% | [2] 2.2% | [3] -31.5% | [4] 19.4% | [5] 51.9% | [6] -43.1%

NC1=C(Br)C(=O)c2[nH]c(=O)[nH]c(=O)c2C1=O
inactive: [1] 18.8% | [2] 7.6% | [3] 24.4% | [4] -4% | [5] 7.15% | [6] 20.6%

Cc1ccc(C2[C@H]3C(=O)N(c4ccc(Cc5ccc(N6C(=O)[C@@H]7ON(c8ccccc8)C(c8ccc(C)cc8)[C@@H]7C6=O)cc5)cc4)C(=O)[C@H]3ON2c2ccccc2)cc1 (stereo partly drawn)
inactive: [1] -23.9% | [2] -17.9% | [3] -8.1% | [4] 26.9% | [5] -5.75% | [6] -10.8%

O=c1[nH]c(-c2ccccc2)c([N+](=O)[O-])c(=O)[nH]1
inactive: [1] 10.7% | [2] -6.25% | [3] -7.65% | [4] -60.2% | [5] 5.95% | [6] 13.6%

N#C/C(=C/N1C(=O)/C(=C/c2ccc([N+](=O)[O-])cc2)SC1=S)C(N)=O
inactive: [1] 45% | [2] 56.5% | [3] 63.4% | [4] 54.3% | [5] 45% | [6] 42%

CCOC(=O)Nc1cc2c(c(N)n1)N=C(CN(C)c1ccccc1)CN2
inactive: [1] 22.9% | [2] 6.15% | [3] 59.5% | [4] 16.3% | [5] 35% | [6] 30.3%

COC1CC(NC(C)=O)C(OC(=O)c2ccccc2)C(CBr)O1 (stereo not drawn)
inactive: [1] 17.6% | [2] 1.4% | [3] 2.45% | [4] 15.2% | [5] -1.8% | [6] 19.6%

Nc1nc(=S)c2ncn(C3OC(COC(=O)c4ccc([N+](=O)[O-])cc4)C(OC(=O)c4ccc([N+](=O)[O-])cc4)C3OC(=O)c3ccc([N+](=O)[O-])cc3)c2[nH]1 (stereo not drawn)
inactive: [1] 3.35% | [2] 3.35% | [3] -2.65% | [4] -1.7% | [5] -5.65% | [6] 14.3%

CC(C)NC(=O)c1ccccc1-[s+]1c2ccccc2c(=O)n1C(C)C (stereo not drawn)
inactive: [1] 22% | [2] 1.15% | [3] -11.7% | [4] 3.9% | [5] -2.95% | [6] 9.3%

O=C(NO)Nc1ccc(Cl)cc1
inactive: [1] 12.2% | [2] 8.7% | [3] 2.95% | [4] -2.15% | [5] -9.2% | [6] 1.65%

CN(C)CC1CCc2c(n(C)c3ccccc23)C1=O (stereo not drawn)
inactive: [1] -2.55% | [2] -2.85% | [3] 5.2% | [4] -51.8% | [5] -4.35% | [6] 10.6%

COCC(=O)C(C(C)=O)C(c1ccncc1)C(C(C)=O)C(=O)COC (stereo not drawn)
inactive: [1] -7.75% | [2] 14.9% | [3] 6.85% | [4] -10.2% | [5] -1.6% | [6] -20.4%

C=C1C(=O)OC2/C=C(\C)C(O)C/C=C(/C)C(OC(=O)/C(C)=C\C)C(O)C12 (stereo not drawn)
inactive: [1] 13.9% | [2] -17.8% | [3] 7.2% | [4] 5.6% | [5] -12.8% | [6] 11.8%

CCN(CC)C(=S)SCCC(N)=O
inactive: [1] -12.4% | [2] -13.8% | [3] -2.8% | [4] 9.15% | [5] -1.25% | [6] -0.65%

Nc1cccc2c1C(=O)c1cccc(Nc3ccc4c(c3)C(=O)c3ccccc3C4=O)c1C2=O
inactive: [1] -2.95% | [2] -2.7% | [3] 5.55% | [4] 47.9% | [5] -14.2% | [6] 32.9%

Cc1ccc(C2CC(c3ccc([N+](=O)[O-])cc3)=Nc3ccccc3S2)cc1 (stereo not drawn)
inactive: [1] 6.4% | [2] -1.75% | [3] 15.1% | [4] 14.7% | [5] 20.5% | [6] 8.6%

CN(C)C1=CC(=S)NC2CCCCC12 (stereo not drawn)
inactive: [1] 4.1% | [2] -4.7% | [3] 10.6% | [4] 2.05% | [5] -10.1% | [6] 22.1%

Nc1ccc(S(=O)(=O)N(CCO)CCO)cc1
inactive: [1] -2.65% | [2] -28.2% | [3] -20.9% | [4] -6.95% | [5] -18.8% | [6] -12.3%
